Measured values from PubChem BioAssay AID1851 (National Center for Advancing Translational Sciences (NCATS), 2009).
The whole screen tested about 16,000 compounds, of which about 5,100 (32%) were called active. About 25% were inconclusive and are not listed. The call rests on the fitted dose curve; in most records, active means well fitted curve in the direction sought with a large enough effect; inconclusive means small, poorly fitted or top-dose-only effect, or effect the other way; inactive means no such curve, though single readings can be large or run the other way. The list shows a part of the results.

biological target: Cytochrome P450 3A4 (Homo sapiens) (UniProt P08684); experiment: Cytochrome panel assay with activity outcomes; conditions: recombinant CYP, pro-luciferin dealkylation, luminescence, p450-cyp3a4; series mostly up to 57.1 µM
On the % scale 0 is the no-effect control and ±100 the full control effect.

Sequence of Cytochrome P450 3A4 (Homo sapiens) (P08684 whole entry, looked up): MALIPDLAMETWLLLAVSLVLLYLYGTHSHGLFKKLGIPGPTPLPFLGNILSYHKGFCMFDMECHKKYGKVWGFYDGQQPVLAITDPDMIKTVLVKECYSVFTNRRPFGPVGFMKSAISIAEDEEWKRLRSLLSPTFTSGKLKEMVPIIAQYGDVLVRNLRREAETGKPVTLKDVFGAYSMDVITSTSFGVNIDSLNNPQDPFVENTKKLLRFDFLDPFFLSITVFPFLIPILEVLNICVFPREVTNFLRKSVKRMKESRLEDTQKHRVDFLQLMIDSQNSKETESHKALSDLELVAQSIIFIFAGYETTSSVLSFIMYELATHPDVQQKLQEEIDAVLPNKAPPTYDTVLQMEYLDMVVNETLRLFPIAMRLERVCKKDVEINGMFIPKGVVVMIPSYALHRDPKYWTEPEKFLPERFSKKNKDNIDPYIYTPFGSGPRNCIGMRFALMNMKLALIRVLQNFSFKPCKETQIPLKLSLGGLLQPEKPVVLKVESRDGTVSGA

Compound | AC50 | activity, negative = inhibition
CC(C(=O)Nc1cccnc1)N1C(=O)C2C3C=CC(C3)C2C1=O (stereo not drawn) | 12.6 µM (active) | 
N#CCSc1nc2cc(C(=O)N3CCCC3)ccc2c(=O)n1Cc1ccccc1 | 12.6 µM (active) | 
Cc1ccc(/C=C/c2ccc(=O)n(Cc3ccc(Cl)cc3Cl)n2)cc1 | inactive | 
O=C(O)CC[C@@H](C(=O)O)N1C(=O)[C@@H]2[C@@H]3CC[C@H](C3)[C@@H]2C1=O |  | -4.14% [at 11.4 µM] (inactive)
Cc1cc2nc(C3CCCN(C(=O)NCc4ccccc4)C3)[nH]c2cc1C (stereo not drawn) | 10 µM (active) | 
CO/N=C(/CNC(=O)c1cccc(Cl)c1)c1ccc(Cl)cc1 |  | -6.99% [at 2.29 µM] (inactive)
CCOC(=O)c1c(C(C)(C)C)oc2ccc(O)cc12 | inactive | 
CO[C@H]1COC(=O)[C@@H](Cc2ccccc2)NC(=O)[C@@H](C)COC(=O)CCC[C@@H]1C | 3.16 µM (active) | 
CO[C@H]1COC(=O)[C@H](C)NC(=O)C/C=C\[C@@H](C)[C@@H](NS(=O)(=O)c2ccc(C)cc2)COC(=O)[C@H](OCc2ccccc2)/C=C\[C@@H]1C | 3.16 µM (active) | 
CCn1c(CC(C)C)n[nH]c1=S | inactive | 
Cc1cc(C)c(C#N)c(SCc2cc3c(cc2Cl)OCO3)n1 | 3.98 µM (active) | 
COC(=O)c1[nH]c2ccc(Br)cc2c1NC(=O)Oc1ccccc1 |  | 10.3% [at 2.29 µM] (inactive)
CC(C)(C[C@@]1(C)NC(=O)NC1=O)OCc1ccccc1 |  | -6.17% [at 11.4 µM] (inactive)
O=C(NCCNC[C@@H](O)COc1ccc(O)cc1)N1CCOCC1 | inactive | 
COc1cc2ccc(=O)oc2cc1O | inactive | 
COc1cccc(/C=N/NC(=O)c2nc(-c3ccccc3)cc(-c3ccccc3)n2)c1 | inactive | 
NC(=O)C1(N2CCCCC2)CCN(C(=O)c2ccc(-n3cnnn3)cc2)CC1 | inactive | 
CC(=O)NCCNc1nc(-c2ccc(C(=O)N(C)C)cc2)nc2ccccc12 | inactive | 
COc1ccccc1CN1CCCC2(CCN(S(C)(=O)=O)CC2)C1 | inactive | 
O=C(Nc1ccc(F)cc1)c1cc(S(=O)(=O)N2CCCCC2)cs1 | 14.1 µM (active) | 
Cc1nnc(NC(=O)CSc2ncnc3c2cnn3-c2ccccc2C)s1 | inactive | 
CCn1cc(-c2nnnn2-c2ccc(Cl)cc2)c(=O)c2ccccc21 | 12.6 µM (active) | 

Compound | AC50 | activity, negative = inhibition
CCCCC1CCC(c2nc(-c3ccccn3)no2)CC1 (stereo not drawn) |  | 5.4% [at 2.29 µM] (inactive)
O=c1[nH]n(-c2cccc(Cl)c2)c2ncccc12 | inactive | 
CCOc1ccc(-c2nnn(CC(=O)Nc3cc(OC)ccc3OC)n2)cc1OCC | 3.55 µM (active) | 
Cc1ccc(C(=O)N2CCN(c3cc(=O)[nH]nc3-c3ccccc3)CC2)cc1 | inactive | 
COC(=O)c1[nH]c(C)c(/C(O)=C2\C(=O)C(=O)N(CCN(C)C)C2c2cccs2)c1C (stereo not drawn) | inactive | 
COc1cccc(-c2nc(NCc3cnc(C)cn3)c3ccccc3n2)c1 | 2.51 µM (active) | 
C[C@]12C=CC(=O)C=C1CC[C@@H]1[C@H]3C[C@@H](O)[C@](O)(C(=O)CO)[C@@]3(C)C[C@H](O)[C@]12F | inactive | 
COCC(=O)N1CCC2(CC1)CN(Cc1ccc(C#N)cc1)C2 | inactive | 
COc1ccc(NC(=O)N2CCCC3(CCN(C(=O)c4cccn4C)CC3)C2)cc1 | 25.1 µM (active) | 
O=C(O)C1C2CCC(C2)C1C(=O)NCc1ccco1 (stereo not drawn) | inactive | 
COC(=O)[C@@]1(Cc2ccccc2)[C@H]2c3cc(C(=O)N4CCCC4)n(Cc4cc(F)cc5c4OCOC5)c3C[C@H]2CN1C(=O)c1ccccc1 | 3.98 µM (active) | 
COC(=O)[C@@]1(Cc2ccc(F)cc2)[C@H]2c3cc(C(=O)N4CCCC4)n(CCc4ccc(OC)c(Br)c4)c3C[C@H]2CN1C(=O)c1ccccc1 | 2.51 µM (active) | 
O=C(NNS(=O)(=O)c1cc(Cl)cc(Cl)c1)c1sccc1-n1cccc1 | 7.94 µM (active) | 
O=[N+]([O-])c1cccc(-c2nc(-c3cccs3)c(-c3cccs3)[nH]2)c1 | 12.6 µM (active) | 
CCOc1ccc(CC(=O)Nc2sc(Cc3ccccc3)c(C)c2C(N)=O)cc1OCC | 20 µM (active) | 
CCCCCC1CCC(C(=O)NNC(=S)NCC)CC1 (stereo not drawn) |  | -1.07% [at 2.29 µM] (inactive)
Cc1ccc2nc(NC(=O)CSc3nc4c(c(=O)n3C)SC(C)C4)sc2c1 (stereo not drawn) | inactive | 
CCCCc1n[nH]c2c1/C(=N/O)CC(c1ccccc1)C2 (stereo not drawn) | 12.6 µM (active) | 
CCn1c2ccccc2c2cc(NC(=O)C(C)Oc3ccc(OC)cc3)ccc21 (stereo not drawn) | 6.31 µM (active) | 
Cc1ccc(COc2coc(CO)cc2=O)cc1 | inactive | 
CC(C)NC[C@@H](O)COc1cccc2ccccc12 | inactive | 
